Assay results: PubChem BioAssay

Experiment: binders of probe aFSTL3 on microarray, primary screen, stem cell growth factor project, biochemical, small-molecule microarray, fluorescence 635/667 (AID 1064);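 further: measures binding of the biotinylated anti-FSTL3 antibody to printed compounds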
Conditions: higher = more signal

Row | SMILES | composite z-score
1 | O=C(O)[C@]1(CCS(=O)(=O)c2ccccc2)N=C(c2ccc(OCCCO)cc2)O[C@@H]1c1ccccc1 | 1.19
2 | [N-]=[N+]=NCc1ccccc1C[C@]1(C(=O)NCCN2CCOCC2)COC(c2ccc(OCCCO)cc2)=N1 | 0.186
3 | CC(C)C[C@@H]1NC(=O)[C@@H]2C[C@H](C(=O)NCc3ccc(F)cc3)[C@H](c3ccc(O)cc3)N2C1=O | 0.454
4 | C=CCNC(=O)[C@H]1[C@@H]2C(=O)O[C@@H](c3ccccc3)[C@@H](c3ccccc3)N2[C@@H](c2ccc(O)cc2)[C@]12C(=O)N(C(=O)OCCOC)c1ccc(C#CC3(O)CCCCCC3)cc12 | 0.228
5 | COCCOC(=O)N1C(=O)[C@@]2(c3cc(C#CCC(C(=O)OC)C(=O)OC)ccc31)[C@H](C(=O)N1CCCCCCC1)[C@H]1C(=O)O[C@H](c3ccccc3)[C@H](c3ccccc3)N1[C@@H]2c1ccc(O)cc1 | 2.64
6 | O=[N+]([O-])c1ccc(C[n+]2ccc(-c3ccc(CO)cc3)cc2)o1 | -0.217
7 | CN1C(=O)C2C=CC(C(O)COCc3ccccc3)N(Nc3ccccc3)C2C1=O (stereo not given) | -0.121
8 | COC(=O)[C@@]1(Cc2ccc(OC)cc2)[C@H]2c3cc(C(=O)N4CCCC4)n(CCc4ccc(O)c(OC)c4)c3C[C@H]2CN1C(=O)c1ccccc1 | 0.411
9 | C=C(CCCC)/C(=C/C[C@H](OC(=O)c1ccncc1)c1ccc(CO)o1)c1cc(C(=O)OC)ccc1OC | -0.293
10 | C[C@@H]1ON(c2ccccc2)[C@H](c2ccccc2)[C@H]1C(=O)N1C(=O)OC[C@H]1Cc1ccccc1 | -0.414

Experiment: binders from COS7 lysate, DM2A8 probe, primary screen, torsin A project, cell lysate, small-molecule microarray, fluorescence 635/667 (AID 1065)
Conditions: higher = more signal, COS7 lysate expressing mutant human TOR1A

Row | SMILES | composite z-score
11 | COC(=O)c1ccc(OC)c(/C=C\CC(CCc2ccccc2)OC(C)=O)c1 (stereo not given) | -0.115
12 | C[N+](C)(C)CCCC[C@@H]1NC(=O)[C@H]2C[C@@H](C(=O)NCCCCCCN)[C@@H](c3cccc(OCCO)c3)N2C1=O | 1.85
13 | C/C=C/[C@@H](CCn1cc([C@H](O)c2ccccc2)nn1)[Si](C)(C)c1ccc(OC)cc1 | 1.28
14 | CCCCCCCCCCC(O)C1C=CC2C(=O)NC(=O)C2N1Nc1ccccn1 (stereo not given) | -1.14
15 | COC(=O)[C@@]1(Cc2ccc(F)cc2)[C@H]2c3cc(C(=O)N(C)C)n(CCSCCO)c3C[C@H]2CN1C(=O)c1ccccc1 | 0.273
16 | CC1CC/C=C\[C@H]2OC34C=CCN(Cc5ccccc5)C(=O)[C@H]3N(CCO)C(=O)[C@@H]4C2C(=O)O1 (stereo not given in full) | 2.2
17 | C=C(COC)C(=O)CC[C@H](OC(=O)c1ccccc1-c1ccccc1C(=O)O)c1ccc(OCCO)cc1 | 1.42
18 | C=CCC(OC(C)=O)[C@@H]1[C@@H](N(Cc2cc3ccccc3o2)C(=O)Cc2ccc(OC)cc2)c2cc(OCCCO)ccc2N1C(=O)c1ccc(-c2ccccc2)cc1 (stereo not given in full) | 0.459
19 | CC1CC/C=C\[C@H]2OC34C=CCN(c5ccc(Cl)cc5)C(=O)[C@H]3N(C(CO)C(C)C)C(=O)[C@]4(C)C2C(=O)O1 (stereo not given in full) | 1.9
20 | O=C1O[C@@H](c2ccccc2)[C@@H](c2ccccc2)N2[C@@H](c3ccc(O)cc3)[C@]3(C(=O)Nc4ccc(C#CC5(O)CCCCCC5)cc43)[C@@H](C(=O)N3CCN(c4ncccn4)CC3)[C@H]12 | 0.0262
21 | CC[C@@H]1[C@@H]2C3C(=O)N(CC)C(=O)C3CC(=O)[C@@H]2[C@H](c2ccc(C)cc2)N1S(=O)(=O)c1ccc(C)cc1 (stereo not given in full) | 0.0428
22 | COCCOC(=O)N1C(=O)[C@@]2(c3cc(C#CCCO)ccc31)[C@H](C(=O)NC[C@H](O)c1ccccc1)[C@H]1C(=O)O[C@H](c3ccccc3)[C@H](c3ccccc3)N1[C@@H]2c1ccccc1OCCO | 0.284
23 | C=CCOC(=O)[C@@H]1[C@H]2C(=O)O[C@H](c3ccccc3)[C@H](c3ccccc3)N2[C@H](c2ccc(OCCOC(=O)[C@@H]3C[C@@H]4C(=O)N[C@@H](CCCCNC(C)=O)C(=O)N4[C@@H]3c3ccc(O)cc3)cc2)[C@@]12C(=O)Nc1ccc(I)cc12 | 0.0133
24 | CC(C)CCC[C@@H](C)[C@H]1CC[C@@]2(C)C3=C(CC[C@]12C)[C@@]1(C)CC[C@H](OC(=O)c2ccc(N)cc2)C(C)(C)C1CC3 (stereo not given in full) | 0.481
25 | CCCN1C(=O)[C@@H]2Cc3c([nH]c4ccccc34)[C@@H](c3cccc(O)c3)N2C1=O | 0.247
26 | C=CCN1C(=O)[C@@]2(O[C@@H](CCn3cc([C@H](O)c4ccccc4)nn3)[C@H]([Si](C)(C)c3ccc(OC)cc3)[C@H]2C)c2cc(NC(=O)c3ccc(OC)cc3)ccc21 | 0.321
27 | COc1ccc([Si](C)(C)[C@@H]2[C@@H](CC(=O)N(CCO)Cc3ccccc3)O[C@]3(C(=O)N(Cc4ccc(N5CCOC5=O)cc4)c4ccccc43)[C@H]2C)cc1 | 0.181
28 | COCCOC(=O)N1C(=O)[C@@]2(c3cc(C#Cc4ccc(OC)cc4)ccc31)[C@H](C(=O)N1CCc3cc(OC)c(OC)cc3C1)[C@H]1C(=O)O[C@H](c3ccccc3)[C@H](c3ccccc3)N1[C@@H]2c1ccc(O)cc1 | 0.613

Row | SMILES | composite z-score
29 | CC(C)CNC(=O)[C@@]1(C)c2ccccc2C(=O)N(Cc2ccccc2)[C@H]1c1ccc(CO)cc1 | -1.04
30 | COc1ccccc1CN1C(=O)c2ccccc2[C@](Cc2ccccc2I)(C(=O)NCCN2CCOCC2)[C@@H]1c1ccc(CO)cc1 | 0.148
31 | CCCCCCC#C[Si](O[C@H](c1ccccc1)c1cn(Cc2cccc(Cl)c2)nn1)(C(C)C)C(C)C | 0.485
32 | COc1ccc([Si](C)(C)[C@@H]2[C@@H](CCO)O[C@]3(C(=O)N(Cc4ccccc4)c4ccc(N5CCCCC5=O)cc43)[C@H]2C)cc1 | 0.942
33 | COC(=O)[C@@]1(Cc2ccc(F)cc2)[C@@H]2[C@@H](CC(=O)[C@H]2CC(=O)C(=O)N2CCCC2)CN1C(=O)c1ccccc1 | -0.196
34 | COCCOC(=O)N1C(=O)[C@@]2(c3cc(C#CCCO)ccc31)[C@H](c1ccc(OCCO)cc1)N1[C@H](c3ccccc3)[C@H](c3ccccc3)OC(=O)[C@H]1[C@@H]2C(=O)N1CCc2cc(OC)c(OC)cc2C1 | 0.444
35 | C=CC[C@]1(C(=O)NCC(O)CO)N=C(c2ccc(OCCCO)cc2)O[C@H]1c1ccccc1N=[N+]=[N-] (stereo not given in full) | -0.444
36 | O=C(O)[C@]1(CCS(=O)(=O)c2ccccc2)N=C(c2ccc(OCCCO)cc2)O[C@@H]1c1ccccc1 | -0.106
37 | [N-]=[N+]=NCc1ccccc1C[C@]1(C(=O)NCCN2CCOCC2)COC(c2ccc(OCCCO)cc2)=N1 | 1.25
38 | CC(C)C[C@@H]1NC(=O)[C@@H]2C[C@H](C(=O)NCc3ccc(F)cc3)[C@H](c3ccc(O)cc3)N2C1=O | 0.0392
39 | C=CCNC(=O)[C@H]1[C@@H]2C(=O)O[C@@H](c3ccccc3)[C@@H](c3ccccc3)N2[C@@H](c2ccc(O)cc2)[C@]12C(=O)N(C(=O)OCCOC)c1ccc(C#CC3(O)CCCCCC3)cc12 | 0.494
40 | COCCOC(=O)N1C(=O)[C@@]2(c3cc(C#CCC(C(=O)OC)C(=O)OC)ccc31)[C@H](C(=O)N1CCCCCCC1)[C@H]1C(=O)O[C@H](c3ccccc3)[C@H](c3ccccc3)N1[C@@H]2c1ccc(O)cc1 | 0.745
41 | O=[N+]([O-])c1ccc(C[n+]2ccc(-c3ccc(CO)cc3)cc2)o1 | 0.239
42 | CN1C(=O)C2C=CC(C(O)COCc3ccccc3)N(Nc3ccccc3)C2C1=O (stereo not given) | 0.165
43 | COC(=O)[C@@]1(Cc2ccc(OC)cc2)[C@H]2c3cc(C(=O)N4CCCC4)n(CCc4ccc(O)c(OC)c4)c3C[C@H]2CN1C(=O)c1ccccc1 | -0.336
44 | C=C(CCCC)/C(=C/C[C@H](OC(=O)c1ccncc1)c1ccc(CO)o1)c1cc(C(=O)OC)ccc1OC | 1.83
45 | C[C@@H]1ON(c2ccccc2)[C@H](c2ccccc2)[C@H]1C(=O)N1C(=O)OC[C@H]1Cc1ccccc1 | 0.464
